# Source: publication PMC5540273 (PLoS ONE, 2017)
# Assays:
# Settings in all cases: concentration: 1 μM, replicates: in singlicate; n = 1
# PIM1 = tested on: PIM1
# PIM2 = tested on: PIM2
# PIM3 = tested on: PIM3
# PIP5K1A = tested on: PIP5K1A
# PIP5K1C = tested on: PIP5K1C
# PIP5K2B = tested on: PIP5K2B
# PIP5K2C = tested on: T1, PIP5K2C
# T1 construct: gene PIP4K2C
# PKAC-alpha = tested on: T2, PKAC-alpha
# T2 construct: gene PRKACA
# PKAC-beta = tested on: T3, PKAC-beta
# T3 construct: gene PRKACB
# PKMYT1 = tested on: PKMYT1
# PKN1 = tested on: PKN1
# PKN2 = tested on: PKN2
# PLK1 = tested on: PLK1
# PLK2 = tested on: PLK2
# PLK3 = tested on: PLK3
# PLK4 = tested on: PLK4
# PRKCD = tested on: PRKCD
# PRKCE = tested on: PRKCE
# PRKCH = tested on: PRKCH
# PRKCI = tested on: PRKCI
# 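Further: KINOMEscan kinase panel screen.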
SMILES,%Inh (PIM1) [%],%Inh (PIM2) [%],%Inh (PIM3) [%],%Inh (PIP5K1A) [%],%Inh (PIP5K1C) [%],%Inh (PIP5K2B) [%],%Inh (PIP5K2C) [%],%Inh (PKAC-alpha) [%],%Inh (PKAC-beta) [%],%Inh (PKMYT1) [%],%Inh (PKN1) [%],%Inh (PKN2) [%],%Inh (PLK1) [%],%Inh (PLK2) [%],%Inh (PLK3) [%],%Inh (PLK4) [%],%Inh (PRKCD) [%],%Inh (PRKCE) [%],%Inh (PRKCH) [%],%Inh (PRKCI) [%]
Cc1cccc(-c2nc(Nc3ccc4[nH]ncc4c3)c3ccccc3n2)n1 [GW857175],5,38,0,0,0,42,0,34,0,19,10,0,11,12,15,8,11,0,0,33
O=S(=O)(c1ccc(-c2ccnc3[nH]ccc23)cc1)N1CCCC1 [GSK846226],13,0,8,37,19,0,0,81,71,0,40,0,0,4,0,0,0,2,0,20
Cn1cncc1-c1ccc2ncnc(Nc3ccc(OCc4ccccc4)cc3)c2c1 [GW320571],0,2,0,0,16,17,76,0,8,8,1,0,9,0,0,0,0,14,14,32
Cc1cccc(-c2nc(Nc3cccc(C(N)=O)c3)c3ccccc3n2)n1 [GW876019],3,9,4,12,50,0,50,0,36,32,0,0,0,0,4,0,7,0,0,24
Clc1cc(Cl)cc(Nc2ccnc(Nc3cc(Cl)cc(Cl)c3)n2)c1 [GSK175726],20,0,0,9,39,7,26,10,0,8,31,0,0,3,1,78,7,13,22,15
Cn1ccc2ncnc(Oc3ccc(NC(=O)Nc4ccccc4)cc3)c21,8,13,22,0,5,5,1,16,17,16,2,0,0,0,0,11,7,4,0,11
O=c1cc(N2CCOCC2)nc2n(Cc3cccc(Cl)c3Cl)ccn12 [GSK2286295],4,0,5,0,16,2,0,16,5,2,0,0,10,0,0,0,0,0,20,48
CS(=O)(=O)c1ccc(-c2nc3n(c2-c2ccncc2)CCC3)cc1 [SKF-105942],0,0,0,4,13,21,7,0,0,0,8,0,0,22,0,11,0,18,1,2
O=C(Nc1n[nH]c2nc(-c3nccs3)c(Br)cc12)C1CC1 [SB-742251],0,0,0,7,67,23,27,0,0,3,6,0,0,0,0,0,0,11,0,5
COc1cccc(-c2cc(-c3c[nH]nc3-c3ccccn3)ccn2)c1 [GW680338],0,0,0,19,69,21,55,0,0,0,0,7,13,0,7,0,12,13,1,0
